We go through 4 compounds from ChEMBL document CHEMBL1961873, “Compounds: GSK PKIS; Assays: Nanosyn kinase panel” (2012).

Assay [1] addresses T1, Serine/threonine-protein kinase Nek9 (Homo sapiens) (UniProt Q8TD19).
T1 sequence (whole entry): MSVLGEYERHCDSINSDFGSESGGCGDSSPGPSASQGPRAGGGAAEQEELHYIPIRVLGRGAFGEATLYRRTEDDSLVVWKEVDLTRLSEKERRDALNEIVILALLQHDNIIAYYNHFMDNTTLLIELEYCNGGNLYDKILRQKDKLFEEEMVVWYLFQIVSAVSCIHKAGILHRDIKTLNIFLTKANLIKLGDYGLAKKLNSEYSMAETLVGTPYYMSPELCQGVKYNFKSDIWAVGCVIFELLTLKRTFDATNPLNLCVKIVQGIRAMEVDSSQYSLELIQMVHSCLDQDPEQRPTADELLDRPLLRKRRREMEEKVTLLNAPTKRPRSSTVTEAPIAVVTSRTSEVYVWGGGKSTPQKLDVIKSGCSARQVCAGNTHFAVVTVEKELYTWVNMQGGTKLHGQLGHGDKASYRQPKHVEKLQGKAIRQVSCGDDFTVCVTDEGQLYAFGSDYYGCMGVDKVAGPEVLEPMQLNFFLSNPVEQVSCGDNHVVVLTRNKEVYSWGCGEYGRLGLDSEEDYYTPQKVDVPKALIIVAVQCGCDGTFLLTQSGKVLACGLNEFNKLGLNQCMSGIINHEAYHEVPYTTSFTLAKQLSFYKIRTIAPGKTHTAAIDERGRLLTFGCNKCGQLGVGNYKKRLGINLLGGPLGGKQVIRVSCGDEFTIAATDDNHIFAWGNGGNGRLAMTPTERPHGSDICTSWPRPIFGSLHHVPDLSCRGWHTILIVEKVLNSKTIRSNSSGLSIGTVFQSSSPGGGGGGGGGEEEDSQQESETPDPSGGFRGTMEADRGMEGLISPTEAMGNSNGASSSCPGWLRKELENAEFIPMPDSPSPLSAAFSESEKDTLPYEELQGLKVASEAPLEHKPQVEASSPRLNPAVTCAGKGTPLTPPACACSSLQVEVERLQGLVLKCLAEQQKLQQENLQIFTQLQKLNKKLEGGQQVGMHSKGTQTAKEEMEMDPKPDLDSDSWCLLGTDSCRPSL
To be noted: at 1 µM.

Assay [2] concerns the target Serine/threonine-protein kinase PLK1 (Homo sapiens) (UniProt P53350). Conditions: at 0.1 µM.
Assay [3] shares this target. Conditions: at 1 µM.
Assay [4] concerns the target T2, Dual specificity protein kinase TTK (Homo sapiens) (UniProt P33981).
T2 sequence (whole entry): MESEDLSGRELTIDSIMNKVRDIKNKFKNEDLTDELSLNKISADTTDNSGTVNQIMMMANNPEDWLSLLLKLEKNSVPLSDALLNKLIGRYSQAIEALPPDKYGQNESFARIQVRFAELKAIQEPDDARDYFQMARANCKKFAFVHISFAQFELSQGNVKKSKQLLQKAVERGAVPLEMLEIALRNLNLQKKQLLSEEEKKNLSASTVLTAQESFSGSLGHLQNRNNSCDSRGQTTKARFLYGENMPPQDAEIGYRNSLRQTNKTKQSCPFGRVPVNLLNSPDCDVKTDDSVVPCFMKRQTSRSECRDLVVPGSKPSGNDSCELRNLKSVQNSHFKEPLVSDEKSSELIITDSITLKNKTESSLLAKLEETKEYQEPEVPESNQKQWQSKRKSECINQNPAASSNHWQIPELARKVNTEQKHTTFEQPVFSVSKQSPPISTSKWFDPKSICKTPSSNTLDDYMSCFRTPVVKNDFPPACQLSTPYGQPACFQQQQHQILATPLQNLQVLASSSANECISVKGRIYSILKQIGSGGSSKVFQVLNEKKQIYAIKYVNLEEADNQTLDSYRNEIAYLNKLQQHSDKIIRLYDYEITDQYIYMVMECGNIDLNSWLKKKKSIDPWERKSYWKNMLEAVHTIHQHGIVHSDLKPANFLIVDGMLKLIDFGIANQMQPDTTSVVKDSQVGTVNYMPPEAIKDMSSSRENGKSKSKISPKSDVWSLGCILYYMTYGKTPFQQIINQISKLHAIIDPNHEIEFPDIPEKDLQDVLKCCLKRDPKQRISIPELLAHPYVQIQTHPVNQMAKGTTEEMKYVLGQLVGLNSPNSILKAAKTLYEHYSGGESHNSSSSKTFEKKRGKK
Conditions: at 0.1 µM.

The subject of assay [5] is T3, Receptor-type tyrosine-protein kinase FLT3 (Homo sapiens), P36888 [D835Y].
T3 sequence (whole entry): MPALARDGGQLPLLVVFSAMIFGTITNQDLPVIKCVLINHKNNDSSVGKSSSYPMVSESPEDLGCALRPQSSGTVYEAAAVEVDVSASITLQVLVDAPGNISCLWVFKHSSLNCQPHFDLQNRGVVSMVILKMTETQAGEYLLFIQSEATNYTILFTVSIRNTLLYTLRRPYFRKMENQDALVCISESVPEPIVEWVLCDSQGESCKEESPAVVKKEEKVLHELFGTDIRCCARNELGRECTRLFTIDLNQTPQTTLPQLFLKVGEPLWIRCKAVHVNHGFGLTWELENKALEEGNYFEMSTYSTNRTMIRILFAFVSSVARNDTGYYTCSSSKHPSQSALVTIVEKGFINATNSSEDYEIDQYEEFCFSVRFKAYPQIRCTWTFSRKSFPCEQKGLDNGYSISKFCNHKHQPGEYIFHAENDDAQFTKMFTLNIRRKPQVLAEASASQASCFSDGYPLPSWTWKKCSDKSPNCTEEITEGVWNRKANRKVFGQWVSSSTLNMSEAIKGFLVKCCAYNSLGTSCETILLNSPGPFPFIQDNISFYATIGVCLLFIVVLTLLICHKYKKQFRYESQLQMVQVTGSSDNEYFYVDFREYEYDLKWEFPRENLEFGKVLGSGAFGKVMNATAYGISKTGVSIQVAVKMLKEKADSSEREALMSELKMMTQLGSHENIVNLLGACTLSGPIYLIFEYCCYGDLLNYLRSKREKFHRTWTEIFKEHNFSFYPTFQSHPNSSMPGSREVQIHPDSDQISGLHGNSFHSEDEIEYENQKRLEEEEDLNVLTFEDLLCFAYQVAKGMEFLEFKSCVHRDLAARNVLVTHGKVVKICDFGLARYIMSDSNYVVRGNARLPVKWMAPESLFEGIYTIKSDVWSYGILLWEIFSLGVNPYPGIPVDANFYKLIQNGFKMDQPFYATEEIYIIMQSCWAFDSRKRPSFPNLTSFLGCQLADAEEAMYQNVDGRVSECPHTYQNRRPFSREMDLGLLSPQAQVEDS
To be noted: at 1 µM.

The target of assay [6] is Vascular endothelial growth factor receptor 3 (Homo sapiens) (UniProt P35916). To be noted: at 0.1 µM.
Assay [7] has the same target. To be noted: at 1 µM.
Assay [8] concerns the target Macrophage colony-stimulating factor 1 receptor (Homo sapiens) (UniProt P07333). Conditions: at 0.1 µM.
The target is the same in assay [9]. To be noted: at 1 µM.
For assay [10], the target named is Tyrosine-protein kinase Fyn (Homo sapiens) (UniProt P06241). Conditions: at 0.1 µM.
Tyrosine-protein kinase Fyn (Homo sapiens), sequence (P06241 2-537 limits assumed): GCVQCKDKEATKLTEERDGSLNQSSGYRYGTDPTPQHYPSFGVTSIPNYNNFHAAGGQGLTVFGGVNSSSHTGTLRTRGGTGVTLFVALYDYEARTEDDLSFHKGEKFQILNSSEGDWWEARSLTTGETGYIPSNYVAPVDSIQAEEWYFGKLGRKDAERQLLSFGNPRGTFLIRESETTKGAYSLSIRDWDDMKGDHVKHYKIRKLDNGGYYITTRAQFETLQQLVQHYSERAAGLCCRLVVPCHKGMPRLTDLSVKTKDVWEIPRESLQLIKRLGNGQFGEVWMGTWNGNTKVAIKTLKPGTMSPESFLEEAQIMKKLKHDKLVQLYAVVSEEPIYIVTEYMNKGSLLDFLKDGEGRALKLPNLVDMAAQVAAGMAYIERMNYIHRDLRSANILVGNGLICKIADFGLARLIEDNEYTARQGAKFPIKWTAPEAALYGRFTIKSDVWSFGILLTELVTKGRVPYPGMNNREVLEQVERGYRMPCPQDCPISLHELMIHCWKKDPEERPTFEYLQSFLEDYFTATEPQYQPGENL
Assay [11] has the same target. To be noted: at 1 µM.
Assay [12] deals with Tyrosine-protein kinase HCK (Homo sapiens) (UniProt P08631). Conditions: at 0.1 µM.
Tyrosine-protein kinase HCK (Homo sapiens), sequence (P08631 2-526 limits assumed): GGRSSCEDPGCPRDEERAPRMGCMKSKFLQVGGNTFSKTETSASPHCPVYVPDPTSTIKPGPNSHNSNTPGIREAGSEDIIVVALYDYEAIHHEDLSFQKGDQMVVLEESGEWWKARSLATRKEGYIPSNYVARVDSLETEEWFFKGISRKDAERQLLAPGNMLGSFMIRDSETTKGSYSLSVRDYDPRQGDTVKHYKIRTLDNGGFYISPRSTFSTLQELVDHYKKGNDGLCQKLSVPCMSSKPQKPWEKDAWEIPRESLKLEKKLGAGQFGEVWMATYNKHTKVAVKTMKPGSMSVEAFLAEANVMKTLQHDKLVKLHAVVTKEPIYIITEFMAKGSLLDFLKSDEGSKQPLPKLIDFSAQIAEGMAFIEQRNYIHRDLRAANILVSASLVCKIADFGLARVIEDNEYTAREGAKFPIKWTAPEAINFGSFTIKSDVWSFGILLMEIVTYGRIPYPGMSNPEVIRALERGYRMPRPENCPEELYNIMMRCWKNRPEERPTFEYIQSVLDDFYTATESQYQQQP
Assay [13] shares this target. Conditions: at 1 µM.
Assay [14] addresses Insulin-like growth factor 1 receptor (Homo sapiens) (UniProt P08069). Conditions: at 0.1 µM.
Assay [15] has the same target. To be noted: at 1 µM.
Assay [16] deals with Insulin receptor (Homo sapiens) (UniProt P06213). To be noted: at 0.1 µM.
Insulin receptor (Homo sapiens), sequence (P06213 28-758 limits assumed): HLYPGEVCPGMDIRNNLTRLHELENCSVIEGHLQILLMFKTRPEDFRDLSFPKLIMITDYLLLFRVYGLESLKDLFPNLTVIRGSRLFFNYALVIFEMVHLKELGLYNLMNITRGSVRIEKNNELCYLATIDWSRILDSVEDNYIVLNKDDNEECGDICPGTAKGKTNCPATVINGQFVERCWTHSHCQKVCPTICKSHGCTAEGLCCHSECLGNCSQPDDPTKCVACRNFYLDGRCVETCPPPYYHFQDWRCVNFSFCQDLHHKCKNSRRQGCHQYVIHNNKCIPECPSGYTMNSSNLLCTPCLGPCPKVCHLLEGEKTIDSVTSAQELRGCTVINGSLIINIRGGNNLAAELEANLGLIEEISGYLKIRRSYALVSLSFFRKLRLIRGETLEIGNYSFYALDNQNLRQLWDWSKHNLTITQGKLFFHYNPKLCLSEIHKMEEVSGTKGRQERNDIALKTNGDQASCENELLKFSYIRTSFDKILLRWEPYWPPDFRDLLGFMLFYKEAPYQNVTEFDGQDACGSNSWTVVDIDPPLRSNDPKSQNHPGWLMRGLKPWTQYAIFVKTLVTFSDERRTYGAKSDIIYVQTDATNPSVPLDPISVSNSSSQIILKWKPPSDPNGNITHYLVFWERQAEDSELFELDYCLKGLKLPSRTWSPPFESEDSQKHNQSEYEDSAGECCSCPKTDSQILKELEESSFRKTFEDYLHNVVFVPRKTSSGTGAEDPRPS
Insulin receptor (Homo sapiens), sequence (P06213 763-1382 limits assumed): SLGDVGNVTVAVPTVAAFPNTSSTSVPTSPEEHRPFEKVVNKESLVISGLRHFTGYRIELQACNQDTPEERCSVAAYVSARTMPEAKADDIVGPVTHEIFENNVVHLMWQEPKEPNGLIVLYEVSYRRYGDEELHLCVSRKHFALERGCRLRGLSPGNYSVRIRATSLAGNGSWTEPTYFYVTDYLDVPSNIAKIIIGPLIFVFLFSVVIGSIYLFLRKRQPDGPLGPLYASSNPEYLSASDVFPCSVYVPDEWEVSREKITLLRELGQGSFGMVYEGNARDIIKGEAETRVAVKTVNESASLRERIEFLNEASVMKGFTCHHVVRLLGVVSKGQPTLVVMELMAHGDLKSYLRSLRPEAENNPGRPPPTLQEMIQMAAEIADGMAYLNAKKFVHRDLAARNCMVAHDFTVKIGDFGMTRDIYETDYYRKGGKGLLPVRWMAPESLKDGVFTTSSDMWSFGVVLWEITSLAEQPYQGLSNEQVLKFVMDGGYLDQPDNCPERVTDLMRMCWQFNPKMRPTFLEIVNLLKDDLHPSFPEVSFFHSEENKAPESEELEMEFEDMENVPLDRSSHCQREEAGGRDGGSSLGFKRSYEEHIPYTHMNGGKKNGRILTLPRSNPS
For assay [17] the target is unchanged. To be noted: at 1 µM.
In assay [18] the target is Insulin receptor-related protein (Homo sapiens) (UniProt P14616). Conditions: at 0.1 µM.
The target is the same in assay [19]. To be noted: at 1 µM.
The target of assay [20] is T4, Tyrosine-protein kinase ITK/TSK (Homo sapiens) (UniProt Q08881).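 Further: mean percent inhibition of ITK from the GSK PKIS screen.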
T4 sequence (whole entry): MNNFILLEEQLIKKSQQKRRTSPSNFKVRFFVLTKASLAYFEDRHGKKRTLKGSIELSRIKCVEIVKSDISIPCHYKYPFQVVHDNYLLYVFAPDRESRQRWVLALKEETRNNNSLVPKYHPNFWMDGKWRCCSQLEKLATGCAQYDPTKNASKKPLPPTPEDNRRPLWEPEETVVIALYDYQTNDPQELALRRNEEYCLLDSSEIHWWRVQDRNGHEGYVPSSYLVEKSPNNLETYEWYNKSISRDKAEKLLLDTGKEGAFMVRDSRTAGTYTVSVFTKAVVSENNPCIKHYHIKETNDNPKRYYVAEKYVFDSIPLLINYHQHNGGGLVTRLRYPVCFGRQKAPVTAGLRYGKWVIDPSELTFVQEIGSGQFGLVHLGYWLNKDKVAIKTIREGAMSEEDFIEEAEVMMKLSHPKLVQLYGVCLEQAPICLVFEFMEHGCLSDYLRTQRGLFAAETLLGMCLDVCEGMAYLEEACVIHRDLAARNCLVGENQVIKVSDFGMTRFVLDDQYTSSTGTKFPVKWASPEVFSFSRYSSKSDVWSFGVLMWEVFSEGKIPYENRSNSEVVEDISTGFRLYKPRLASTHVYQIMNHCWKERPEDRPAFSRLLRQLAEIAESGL
Conditions: at 0.1 µM.

Molecules are shown by their SMILES.

Insulin-like growth factor 1 receptor (Homo sapiens), sequence (P08069 31-736 limits assumed): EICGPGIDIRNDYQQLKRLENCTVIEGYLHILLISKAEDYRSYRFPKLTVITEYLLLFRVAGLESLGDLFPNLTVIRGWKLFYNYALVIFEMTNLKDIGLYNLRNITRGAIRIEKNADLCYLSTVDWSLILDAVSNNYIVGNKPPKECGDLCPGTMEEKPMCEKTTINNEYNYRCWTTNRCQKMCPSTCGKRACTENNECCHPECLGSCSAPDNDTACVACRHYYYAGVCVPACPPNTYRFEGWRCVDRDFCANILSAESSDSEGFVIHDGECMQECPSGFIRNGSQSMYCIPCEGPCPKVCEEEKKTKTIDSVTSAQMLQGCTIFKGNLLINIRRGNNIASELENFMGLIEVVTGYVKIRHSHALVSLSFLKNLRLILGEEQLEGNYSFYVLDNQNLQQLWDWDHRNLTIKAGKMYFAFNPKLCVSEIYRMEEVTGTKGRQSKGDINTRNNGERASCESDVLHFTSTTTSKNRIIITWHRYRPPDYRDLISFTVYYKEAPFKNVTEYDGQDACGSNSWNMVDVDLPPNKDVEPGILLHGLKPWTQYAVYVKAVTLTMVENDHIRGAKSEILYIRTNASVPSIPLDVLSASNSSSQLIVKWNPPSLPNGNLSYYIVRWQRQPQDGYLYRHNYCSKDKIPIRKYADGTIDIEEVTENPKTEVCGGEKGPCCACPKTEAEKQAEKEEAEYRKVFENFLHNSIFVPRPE
Insulin-like growth factor 1 receptor (Homo sapiens), sequence (P08069 741-1367 limits assumed): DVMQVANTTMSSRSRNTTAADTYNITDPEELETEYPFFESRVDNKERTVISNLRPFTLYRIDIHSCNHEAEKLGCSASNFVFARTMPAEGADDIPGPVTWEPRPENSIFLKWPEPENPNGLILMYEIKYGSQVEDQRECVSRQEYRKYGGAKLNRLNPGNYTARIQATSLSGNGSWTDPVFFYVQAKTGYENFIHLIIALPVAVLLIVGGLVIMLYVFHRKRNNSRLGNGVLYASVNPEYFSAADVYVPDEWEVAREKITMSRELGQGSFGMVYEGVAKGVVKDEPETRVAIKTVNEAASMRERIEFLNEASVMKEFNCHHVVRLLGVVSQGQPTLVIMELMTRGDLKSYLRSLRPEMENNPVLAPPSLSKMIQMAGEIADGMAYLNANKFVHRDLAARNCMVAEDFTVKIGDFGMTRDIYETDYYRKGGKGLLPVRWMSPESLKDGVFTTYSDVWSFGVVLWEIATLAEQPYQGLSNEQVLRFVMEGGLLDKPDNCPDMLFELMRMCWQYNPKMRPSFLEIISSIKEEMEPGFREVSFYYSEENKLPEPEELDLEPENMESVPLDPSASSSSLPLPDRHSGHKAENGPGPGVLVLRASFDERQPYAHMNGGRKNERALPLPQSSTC
Serine/threonine-protein kinase PLK1 (Homo sapiens), sequence (P53350 whole entry): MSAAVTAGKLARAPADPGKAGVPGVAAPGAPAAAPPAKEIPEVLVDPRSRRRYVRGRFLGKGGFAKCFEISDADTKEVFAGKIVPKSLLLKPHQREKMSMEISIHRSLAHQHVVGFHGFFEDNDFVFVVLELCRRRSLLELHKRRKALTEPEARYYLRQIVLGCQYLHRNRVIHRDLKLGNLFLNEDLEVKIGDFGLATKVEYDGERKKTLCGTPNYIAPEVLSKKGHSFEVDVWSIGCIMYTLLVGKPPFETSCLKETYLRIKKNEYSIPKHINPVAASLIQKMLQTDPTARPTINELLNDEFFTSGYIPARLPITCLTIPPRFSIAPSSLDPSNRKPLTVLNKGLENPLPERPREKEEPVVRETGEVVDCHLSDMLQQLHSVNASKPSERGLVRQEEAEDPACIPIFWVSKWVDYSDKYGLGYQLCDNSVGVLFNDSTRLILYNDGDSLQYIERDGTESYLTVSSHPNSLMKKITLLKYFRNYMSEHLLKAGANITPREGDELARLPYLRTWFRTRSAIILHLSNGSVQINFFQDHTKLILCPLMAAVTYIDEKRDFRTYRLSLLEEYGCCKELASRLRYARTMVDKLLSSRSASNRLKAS

Turning to `O=C1NC(=O)C(c2cccc(Cl)c2)=C1Nc1ccc(Cl)c(C(=O)O)c1`, the inhibition – broadly, the change of the read-out against control, counted positive when it falls – is 2.04% in [1]; 4.93% in assay [2]; 2.75% in assay [3]; 5.47% in [4]; -3.79% in assay [5]; 3.32% in [6]. Further, the inhibition is 12.2% in assay [7]; -0.3% in [8]; 10.7% in assay [9]; 0.43% in assay [10]; 6.23% in assay [11]; 3.57% in assay [12]. The inhibition in assay [13] amounted to 3.65%; in assay [14], 2.14%; in assay [15], 3.35%; in assay [16], 4.57%; in assay [17], 7.53%; in [18], 1.75%. The inhibition in assay [19] worked out at 1.42%; in assay [20] it was 1.1%.

As for `COc1cc(Nc2ncc(-c3ccccc3)o2)cc(OC)c1OC`, the inhibition was 8.49% in [1]; -0.55% in assay [2]; 2.1% in assay [3]; 5.82% in [4]; 63.1% in assay [5]; 7.69% in [6]. Moreover, the inhibition in assay [7] worked out at 36.7%; in assay [8], 20.1%; in assay [9] it was 57.6%; in assay [10], 6.4%; in assay [11], 37.5%; in [12], 3.3%. The inhibition in [13] is 31.2%; in assay [14], 1.91%; in assay [15], 2.07%; in [16], 4.48%; in assay [17], -0.22%; in assay [18], -2.58%. Besides, the inhibition was -1.95% in assay [19] and -0.21% in assay [20].

As for `NS(=O)(=O)c1ccc(Nc2cc(-c3ccc(O)c(F)c3)n[nH]2)cc1`, the inhibition in assay [1] is 2.31%; in assay [2] it was -1.16%; in assay [3], -3.09%; in assay [4], -2.03%; in assay [5], 34.1%; in assay [6] it was 0.48%. The inhibition in [7] turned out to be 16.5%; in assay [8], 0.43%; in assay [9], 23.6%; in assay [10] it was 0.43%; in assay [11], 9.16%; in assay [12], 0.38%. The inhibition in assay [13] was 11.1%; in assay [14], -1.39%; in assay [15], -0.67%; in assay [16], -3.62%; in [17], 2.77%; in [18] it was -4.66%. For the same compound, the figures for the inhibition in [19] and in assay [20] were -2.36% and 0.74%, respectively.

Consider `CN(C)CCOc1ccc(-c2cc(-c3ccc4c(c3)CCC4=NO)c(-c3ccncc3)o2)cc1`, for which the inhibition in assay [1] is -0.58%; in [2] it was 1.65%; in assay [3], -0.86%; in assay [4], 1.31%; in assay [5], -3.1%; in assay [6] it was -0.84%. Moreover, the inhibition in assay [7] was -0.94%; in assay [8], -3.24%; in assay [9], -0.1%; in assay [10] it was 1.29%; in assay [11], 8%; in assay [12], -2.29%. The inhibition was 2.91% in [13]; -3.2% in [14]; 0.2% in [15]; 3.17% in assay [16]; 1.94% in [17]; -1.33% in [18]. Also, the inhibition is -1.94% in assay [19] and -1.36% in assay [20].
